Source: PubChem (Broad Institute)
Sampled rows, rich in hits. Any-hit rate of the full collection: about 6.8%.
C diff HTS – blocks growth of Clostridium difficile; Clostridium difficile clinical isolate growth, OD600, 24 h; stronger effect = lower value; growth activity, negative = inhibition, % at 16 µg/mL (by protocol); 86,000 compounds, 0.25% hits;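 active = mean growth activity at or below -80% and every replicate also at or below -80%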;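 also: 0% = DMSO wells and -100% = levofloxacin 16 µg/mL wells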
T cruzi growth – inhibitors of T. cruzi proliferation; T. cruzi beta-gal in NIH3T3, GalScreen luminescence, 90 h; inhibition, % at 8.34 µM; 77,000 compounds, 5.9% hits;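 active = mean inhibition above about 93%, with at least 55% of replicates each passing it, limit read from the data, passing the limit was not always enough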
Pf Dd2 growth – inhibitors of Plasmodium falciparum Dd2 growth | activity change, % at 10 µM | P. falciparum Dd2 growth, SYBR Green, 72 h; stronger effect = lower value | 94,000 compounds, 2.3% hits; in the data active = activity change below about -80%
* hit, by the source's call; . = not tested or not shown; ! = not active in a repeat.

SMILES | C diff HTS | T cruzi growth | Pf Dd2 growth
C[C@@H]1CN([C@@H](C)CO)C(=O)c2cc(NC(=O)Cc3ccccc3)ccc2O[C@@H](C)CCCCO[C@@H]1CN(C)C(=O)Nc1ccc2c(c1)OCO2 | 0 | . | -52
C[C@H](CO)N1C[C@H](C)[C@H](CN(C)Cc2ccccc2)Oc2ccc(NC(=O)Nc3cccc4ccccc34)cc2CC1=O | 2 | 73 | -46
C/C=C/c1ccc([C@@H]2[C@H](CO)N3CCCCN(S(=O)(=O)c4ccccc4)C[C@@H]23)cc1 | -2 | 69 | -64
C[C@H]1CN([C@@H](C)CO)C(=O)c2cccc(NS(=O)(=O)c3ccc(F)cc3)c2O[C@H]1CN(C)Cc1ccc(C(=O)Nc2ccccc2N)cc1 | 0 | . | -88*
C[C@@H]1CCCCO[C@H](CN(C)C(=O)Nc2ccc(F)cc2)[C@@H](C)CN([C@@H](C)CO)C(=O)c2cc(NS(=O)(=O)c3cccs3)ccc2O1 | 0 | . | -54
N#Cc1cccc(-c2ccc(C3[C@@H]4CN(S(=O)(=O)Cc5ccccc5)C[C@H]3N4)cc2)c1 (stereo not given in full) | 30 | . | -27
COc1ccc(CN(C)C[C@H]2OCCCC[C@@H](C)Oc3ccc(NS(=O)(=O)c4ccc(Cl)cc4)cc3C(=O)N([C@@H](C)CO)C[C@@H]2C)cc1 | 14 | 30 | -72
C[C@H](CO)N1C[C@H](C)[C@H](CN(C)S(C)(=O)=O)Oc2ccc(NS(=O)(=O)c3cccs3)cc2CC1=O | -7 | -6 | 10
C[C@@H]1CN([C@@H](C)CO)C(=O)c2cc(NC(=O)Cc3ccccc3)ccc2O[C@@H]1CN(C)C(=O)Nc1cccc2ccccc12 | -3 | 31 | -4
C[C@H]1CN([C@@H](C)CO)C(=O)c2cc(NC(=O)CCN3CCOCC3)ccc2O[C@@H]1CN(C)Cc1ccccc1 | 0 | 10 | -11
COCC(=O)N1CC2(CN(Cc3nccs3)C2)c2c(n(C)c3cc(OC)ccc23)[C@H]1CO | -10 | . | -40
CCC(=O)N1[C@@H]2c3ccc(C4=CCCC4)c(=O)n3C[C@@H]2[C@@H](CO)[C@@H]1C(=O)NC1CCCC1 | 0 | 60 | .
COc1ccc(S(=O)(=O)N(C)C[C@@H]2OCCCC[C@H](C)Oc3ccc(NC(=O)c4ccccc4)cc3C(=O)N([C@H](C)CO)C[C@H]2C)cc1 | 2 | 61 | -83*
CCNC(=O)Nc1ccc2c(c1)C(=O)N(C)[C@@H]1CC[C@H](CC(=O)NC3CCCCC3)O[C@@H]1CO2 | -1 | 14 | 8
C[C@@H]1CN([C@H](C)CO)C(=O)Cc2cc(NC(=O)Nc3cccc4ccccc34)ccc2O[C@@H]1CN(C)CC1CC1 | -1 | 49 | -72
CC(=O)N1CC2(C1)[C@H](c1ccc(-c3cccc(F)c3)cc1)[C@@H](CO)N2CC1CCCC1 | -4 | . | -49
Cn1cnc(S(=O)(=O)N2CCCCN3[C@H](CO)[C@@H](c4ccc(C5=CCCC5)cc4)[C@H]3C2)c1 | -8 | 10 | -17
Fc1cccc(CN2C[C@@H]3N[C@H](C2)C3c2ccc(-c3ccccc3)cc2)c1 (stereo not given in full) | -99* | . | 3
COc1ccc2c3c([nH]c2c1)[C@@H](CO)N(C(=O)c1cccc(F)c1)CC31CCN(C(=O)c2ccccc2)CC1 | 4 | . | -88*
COc1cccc(-c2ccc3c(c2)[C@@H]2[C@@H](CCN2C(=O)C2CCCC2)[C@H](CO)N3)c1 | -10 | . | -86*
CCCNC(=O)C[C@H]1CC[C@@H]2[C@H](COC[C@H](O)CN2C(=O)Nc2ccc(Cl)c(Cl)c2)O1 | -101*! | -64 | 11
C[C@@H]1CN([C@H](C)CO)C(=O)c2c(c3ccccc3n2C)-c2ccccc2CO[C@@H]1CN(C)S(=O)(=O)c1ccc(C(F)(F)F)cc1 | 2 | . | -86*
O=C(C[C@@H]1CC[C@H]2[C@@H](COC[C@H](O)CN2Cc2ccc(Cl)cc2)O1)Nc1nccs1 | 1 | 20 | -30
C[C@@H]1CN([C@@H](C)CO)C(=O)c2cccc(N(C)C)c2O[C@@H]1CN(C)Cc1ccc(-c2ccccc2)cc1 | 12 | -2 | -20
C/C=C/c1ccc2c(c1)[C@H]1[C@H](CCN1C(=O)c1ccc3c(c1)OCO3)[C@H](CO)N2 | 5 | . | -90*
SMILES | C diff HTS | T cruzi growth | Pf Dd2 growth
O=C(N[C@H]1CC[C@H](CCNS(=O)(=O)c2ccc(Cl)cc2)O[C@@H]1CO)c1cnccn1 | -2 | -32 | 10
COc1ccc2c3c([nH]c2c1)[C@@H](CO)N(C)CC31CCN(C(=O)Nc2c(C)noc2C)CC1 | -5 | . | 26
COc1ccc2c3c(n(C)c2c1)[C@@H](CO)N(Cc1cc(F)ccc1F)CC31CCN(C(=O)C2CC2)CC1 | 4 | . | -81*
COc1ccc(S(=O)(=O)Nc2ccc3c(c2)C(=O)N([C@H](C)CO)C[C@@H](C)[C@H](CN(C)Cc2ccc(Cl)c(Cl)c2)OCCCC[C@H](C)O3)cc1 | . | 12 | -84*
C[C@H](CO)N1C[C@H](C)[C@H](CN(C)Cc2ccc(Oc3ccccc3)cc2)Oc2ccc(NS(=O)(=O)c3ccc(Cl)cc3)cc2CC1=O | 62 | 29 | -87*
C[C@@H]1CN([C@@H](C)CO)C(=O)c2cc(NS(=O)(=O)c3cn(C)cn3)ccc2O[C@@H](C)CCCCO[C@@H]1CN(C)S(=O)(=O)c1cn(C)cn1 | 4 | -67 | 46
C[C@H](CO)N1C[C@H](C)[C@H](CN(C)Cc2ccncc2)Oc2cc(-c3cccnc3)ccc2S1(=O)=O | -2 | 67 | 21
C[C@@H]1CN([C@@H](C)CO)C(=O)c2cccc(NC(=O)CCCCCC(=O)Nc3ccccc3N)c2O[C@@H]1CN(C)C(=O)NC1CCCCC1 | -3 | . | -86*
Cc1ccc(S(=O)(=O)NCC[C@@H]2CC[C@H](NC(=O)Nc3cccc(F)c3)[C@H](CO)O2)cc1 | -1 | -19 | -23
C[C@@H]1CN([C@@H](C)CO)C(=O)c2cc(NS(=O)(=O)c3cccs3)ccc2O[C@@H](C)CCCCO[C@H]1CN(C)C(=O)Nc1ccc(F)cc1 | 7 | 68 | -81*
COc1ccc2c3c([nH]c2c1)[C@H](CO)N(C(=O)CN1CCOCC1)CC31CN(C(=O)NC(C)C)C1 | -9 | . | 1
C[C@@H]1CCCCO[C@H](CN(C)S(=O)(=O)c2cccs2)[C@@H](C)CN([C@H](C)CO)C(=O)c2cc(NC(=O)Nc3ccc4c(c3)OCO4)ccc2O1 | 4 | 33 | -74
O=C(c1ccccn1)N1CC[C@H]2[C@H](CO)Nc3ccc(-c4cccc(F)c4)cc3[C@H]21 | -8 | 27 | -11
O=C(C[C@@H]1CC[C@@H](NC(=O)c2ccccc2)[C@@H](CO)O1)NCc1ccc(Oc2ccccc2)cc1 | -5 | -75 | -3
COc1ccc2c3c(n(C)c2c1)[C@H](CO)N(C(=O)C1CC1)CC31CCN(Cc2cccc(F)c2)CC1 | 9 | . | -72
C/C=C/c1ccc([C@H]2[C@H](CO)N(C(C)=O)[C@H]2CN(C)C(=O)CN(C)C)cc1 | -5 | -19 | -29
CC=Cc1ccc2n(c1=O)C[C@@H]1[C@@H](CO)[C@H](C(=O)NCCC)[C@H]2N1Cc1nccs1 (mixture of isomers) | 1 | 53 | 2
COc1ccc2c3c(n(C)c2c1)[C@H](CO)N(Cc1ccccc1)CC31CCN(C(=O)C2CC2)CC1 | 1 | . | -83*
COc1ccc(NC(=O)N(C)C[C@@H]2Oc3ccc(NC(=O)NC(C)C)cc3CC(=O)N([C@H](C)CO)C[C@H]2C)cc1 | -8 | 24 | -9
O=C(C1CCOCC1)N1C[C@H]2[C@@H](c3ccccc31)[C@@H](CO)N2C(=O)Cc1ccccc1 | -4 | 12 | 5
